Most compounds without a hit are left out; they make up all but 1.2% or so of the library.
Platelet DG rel: platelet dense granule release activity; inhibition, %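 (compounds screened at 7.5 µM in platelet-rich plasma)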; 300,000 tested, 0.22% active; human platelet-rich plasma, SFLLRN dense granule ATP release, luminescence; AID 1663;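 active = mean replicate score, as percent of positive control, at or above 50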
MIN6 prolif: MIN6 beta-cell proliferation induction | MIN6 cells proliferation, ATPlite luminescence, 48 h; cells starved in 0.2% serum; 100% = growth in 10% serum | 330,000 tested, 0.29% active | proliferation, % at 10 µM;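 active = compounds whose signal lies at least 3.5 SD above the mean of all wells on their plate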;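 also: 0% = DMSO-treated cells in low-serum medium and 100% = 10% serum control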
NTR1 ag: NTR1 (human) agonism | NTR1-U2OS beta-arrestin-GFP spot imaging, agonist mode | P30989 | AID 493036 | activation, % at 20 µM | 330,000 tested, 0.17% active;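 active = activation at or above 40% of the spot to cytoplasm intensity ratio, with at least 20 cells analyzed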;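 also: 0% = DMSO without peptide and 100% = 100 nM NTR1 peptide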
Target sequence (P30989 whole entry, looked up): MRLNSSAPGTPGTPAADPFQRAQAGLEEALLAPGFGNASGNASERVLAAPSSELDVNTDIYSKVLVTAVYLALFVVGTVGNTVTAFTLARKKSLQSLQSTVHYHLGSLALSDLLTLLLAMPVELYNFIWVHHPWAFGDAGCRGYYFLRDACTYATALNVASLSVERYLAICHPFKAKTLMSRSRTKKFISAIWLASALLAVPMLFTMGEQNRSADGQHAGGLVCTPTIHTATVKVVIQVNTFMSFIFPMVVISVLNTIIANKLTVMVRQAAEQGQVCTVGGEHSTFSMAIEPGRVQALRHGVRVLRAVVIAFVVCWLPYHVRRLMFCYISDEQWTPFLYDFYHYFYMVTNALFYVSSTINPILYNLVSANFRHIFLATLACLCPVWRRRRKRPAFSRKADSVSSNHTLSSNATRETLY
GRK2 aptamer HTS: human GRK2 inhibition via aptamer displacement | P25098 | bead flow cytometry, FAM-aptamer displacement from GRK2 | inhibition of aptamer binding, % at 10 µM | 330,000 tested, 0.59% active | AID 488847;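 active = inhibition of aptamer binding above 40%, roughly 3 SD of noise, on plates passing a quality check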;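 also: median bead fluorescence of bound FAM aptamer so fluorescent compounds give negative values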
* = called active by the depositor; nt = no result shown.

SMILES	Platelet DG rel	MIN6 prolif	NTR1 ag	GRK2 aptamer HTS
Cc1ccccc1N=CC=C1OC(C)(C)C(C)(C)O1	-11	-3	3	54*
CC1=C(C#N)C(=O)N(C2CCS(=O)(=O)C2)C(=O)/C1=C\c1ccco1 (configuration not stated)	1	0	0	100*
O=C(c1cccc(S(=O)(=O)N2CCCC2)c1)N1CCN(Cc2ccccc2)CC1	nt	2	0	0
O=C(NCCc1ccccn1)c1c(-c2ccsc2)sc2ccccc12	nt	-5	4	70*
CCOC(=O)c1cc2cc([N+](=O)[O-])ccc2oc1=O	59*	-1	2	5
Cc1ccc(/C=N/Nc2ccc(C(=O)O)cc2)s1	83*	-3	-1	3
CCN1CCN(Cc2nc3c(c(=O)[nH]c(=O)n3C)n2Cc2ccccc2Cl)CC1	65*	-1	-2	0
CN(c1ccccc1)c1nc(N2CCCC2)nc(-n2ccnc2)n1	3	-3	8	3
CC(=O)N1CC[n+]2c(-c3ccc(Cl)cc3Cl)csc21	2	-2	-1	52*
CCOC(=O)c1ccc2nc(NC(=O)c3ccco3)sc2c1	29	-2	-1	1
CCN(CC(=O)Nc1ccc(NC(C)=O)cc1)C(=O)CSCc1c(C)noc1C	13	5	2	1
Cc1ccc(N2C(=O)c3ccccc3C2O)nc1 (configuration not stated)	78*	nt	nt	0
COc1ccc(NS(=O)(=O)c2ccc(C(=O)N(C)Cc3cccs3)cc2)cc1	nt	-3	1	nt
CS(=O)(=O)c1ccc(C(=O)OCC(=O)NC23CC4CC(CC(C4)C2)C3)cc1[N+](=O)[O-]	7	-5	68*	0
CCC(=O)c1ccc(OCC(=O)O)c(OC)c1	0	1	2	1
O=C(NC(NC1CCS(=O)(=O)C1)C(Cl)(Cl)Cl)c1ccc(Br)cc1 (configuration not stated)	-1	-2	2	0
Cc1nn(CC(=O)Nc2cccnc2)c(C)c1[N+](=O)[O-]	61*	1	-1	1
C=CCOc1cccc(C(=O)/C=C2/C(=O)Nc3ccccc32)c1	5	-6	66*	10
CCOC(=O)c1c(-c2cccs2)csc1NC(=O)C(C)(C)C	-8	-2	0	0
CC(C)C(NC(=O)C1CC(=O)N(Cc2ccccc2)C1)c1nc2ccccc2[nH]1 (configuration not stated)	nt	0	1	1
COc1ccc(C(=O)Nc2ccc(NC(=O)c3ccccn3)cn2)cc1	3	-1	-1	nt
CC(NC(=O)CCc1nc2cc(S(=O)(=O)N3CCOCC3)ccc2n1C)c1ccc(S(N)(=O)=O)cc1 (configuration not stated)	55*	-1	0	0
COc1ccc(S(=O)(=O)N2CCCOC2CNC(=O)C(=O)NCc2ccccn2)cc1 (configuration not stated)	-3	0	1	0
Brc1ccc(N=Nc2ccc3ccccc3n2)cc1	69*	-4	0	1
O=C(C[C@H]1C/C=C\CC[C@@H](Cc2ccc(F)cc2)C(=O)OC[C@H]2CCCN2C1=O)NCCO	nt	0	-2	0
SMILES	Platelet DG rel	MIN6 prolif	NTR1 ag	GRK2 aptamer HTS
CC1N(O)C(c2ccc(Cl)cc2Cl)N(O)C1(C)C (configuration not stated)	68*	2	1	1
CCOc1ccc2nc(NC(=O)c3ccoc3C)sc2c1	69*	-4	8	4
O=C(C(Cc1ccccc1)n1cccc1)N1CCN(c2ncccn2)CC1 (configuration not stated)	50*	-1	0	2
CCOc1ccc(-c2cn[nH]c2N)cc1	-6	-1	2	4
CC(Cn1cncn1)C(=O)N1CCN(S(=O)(=O)c2ccccc2)CC1 (configuration not stated)	-5	-2	-1	1
COCCN(C(=O)COC(=O)CCC(=O)c1ccc(Cl)cc1)c1c(N)n(Cc2ccccc2)c(=O)[nH]c1=O	-6	-1	-1	1
COc1cccc(-c2nc3ccc(O)cc3c(=O)o2)c1	52*	-1	4	1
Clc1ccc2c(c1)-c1nnc(Br)n1-c1ccccc1S2	-1	-2	0	10
Fc1ccc2cnc(-c3ccccc3)c(-c3ccc(C(F)(F)F)cc3)c2c1	nt	-7	8	0
O=C1CC(C(=O)N2CCN(c3ccccn3)CC2)CN1Cc1ccccc1Cl (configuration not stated)	12	2	0	0

Source: PubChem
